Experiment in all cases: NCI-60 one-dose screen, 48 h (100 = growth as untreated, 0 = no growth, -100 = all killed)
Common to all, as to details: 10 µM

Experiment [1] relates to RPMI-8226 leukemia.
The test system of experiment [2] is OVCAR-8 ovarian.
Experiment [3] has as its system OVCAR-5 ovarian.
In experiment [4] the test system is OVCAR-4 ovarian.
Experiment [5] concerns SK-OV-3 ovarian.
The subject of experiment [6] is IGROV1 ovarian.
The subject of experiment [7] is OVCAR-3 ovarian.
Experiment [8] deals with HS 578T breast.
Experiment [9] relates to NCI/ADR-RES ovarian.
Experiment [10] relates to T-47D breast.
For experiment [11], the system named is BT-549 breast.
Experiment [12] has as its system MDA-MB-435 melanoma.
Experiment [13] relates to SW-620 colon.
Experiment [14] relates to MCF7 breast.
For experiment [15], the system named is HCT-116 colon.
Experiment [16] has as its system HCC-2998 colon.
Experiment [17] concerns KM12 colon.

Each structure is given as a SMILES string. The panel holds about 83,000 compounds, 20% with a hit somewhere; the sample as a whole holds those more often.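 Single-dose data. Exposure time 48 hours. Values below 10 considered active.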 Values without a mark were called inactive. Activity calls are given as the source filed them.

Regarding `C[C@@H]1C=C2C(=O)O[C@@H]3CC[C@H](C1)[C@]23O`, the growth in experiment [1] was 75.8%; in experiment [2] it was 78.3%; in experiment [3], 104%; in experiment [4], 76.5%; in [5], 105%; in experiment [6] it was 42.2%. The growth in experiment [7] was 66.9%; in [8], 96.4%; in experiment [9], 93.2%; in experiment [10], 26.3%; in [11], 54.4%; in experiment [12], 57.7%. The growth in [13] is 48.8%; in [14], 36.8%; in experiment [15], 48.7%; in experiment [16], 99.9%; in [17] it was 100%.

With `CS(=O)(=O)Nc1ccc(Nc2c3ccccc3nc3cc([N+](=O)[O-])ccc23)cc1`, the growth is 0.427% (active) in experiment [1]; 16.6% in experiment [2]; 67.7% in experiment [3]; 46.8% in experiment [4]; 53.3% in [5]; 10.5% in experiment [6]. Besides, the growth in experiment [7] was -1.65% (active); in [8] it was 60.3%; in [9] it was 87%; in [10], -11% (active); in experiment [11], 32.5%; in experiment [12], 39.7%. For the same compound, the growth is 7.02% (active) in [13]; 2.38% (active) in experiment [14]; 4.91% (active) in experiment [15]; 32.3% in experiment [16]; -35.7% (active) in [17].

For `O=C(O)c1ccc(Cl)cc1Nc1ccc(F)cc1`, the growth in [1] was 88.6%; in experiment [2], 74.1%; in experiment [3], 81%; in [4], 38%; in experiment [5] it was 70.9%; in [6], 119%. The growth in [7] was 6.97% (active); in [8], 94.3%; in [9], 91.3%; in experiment [10], 78.7%; in experiment [11] it was 32.5%; in [12], 83.2%. Besides, the growth in experiment [13] was 94.6%; in experiment [14], 76.7%; in experiment [15], 72.8%; in experiment [16], 81.9%; in [17] it was 74.5%.

In the case of `Cc1cccc(Cl)c1NC(=O)c1ccc2nc(NC(=O)NC3CCN(C)CC3)sc2c1`, the growth in experiment [1] is 87.7%; in [2], 94.6%; in [3], 71.1%; in experiment [4], 99.5%; in experiment [5], 61.8%; in experiment [6], 86%. Moreover, the growth in experiment [7] is 116%; in [8] it was 48.6%; in experiment [9], 106%; in experiment [10], 66%; in [11] it was 98.2%; in experiment [12], 82.9%. Also, the growth is 98.4% in experiment [13]; 94% in experiment [14]; 81.9% in [15]; 105% in experiment [16]; 105% in [17].

As to `COc1ccc(-c2nsc3c2NC(=O)CC3c2ccc(F)cc2)cc1` (stereo not drawn), the growth in experiment [1] was 39.6%; in [2] it was 46.1%; in experiment [3] it was 40.3%; in [4] it was 90.8%; in experiment [5], 35.2%; in [6], 56.2%. Also, the growth in experiment [7] is 23.9%; in experiment [8], 66.6%; in experiment [9], 5.04% (active); in experiment [10], 22.2%; in [11] it was 28%; in experiment [12], -56.1% (active). The growth is 21.4% in experiment [13]; 22% in experiment [14]; 19.5% in experiment [15]; 56.7% in experiment [16]; 22.2% in experiment [17].

For `Nc1ccc2cc(S(=O)(=O)O)cc(O)c2c1N=Nc1ccc(F)cc1`, the growth in [1] is 106%; in experiment [2] it was 107%; in [3], 99.5%; in experiment [4], 137%; in [5], 103%; in experiment [6] it was 120%. The growth in experiment [7] is 117%; in experiment [8], 111%; in [9] it was 99.3%; in experiment [10], 101%; in experiment [11] it was 102%; in experiment [12], 113%. The growth was 104% in experiment [13]; 111% in [14]; 93.4% in experiment [15]; 102% in [16]; 107% in experiment [17].

With `COc1cc(Cl)cc(-c2nn(-c3cccc(NC(=O)Nc4cc(C(F)(F)F)cc(C(F)(F)F)c4)c3)cc2-c2ccncc2)c1`, the growth in experiment [1] is -17.5% (active); in experiment [2], -2.46% (active); in [3] it was 21.6%; in [4], 11.9%; in experiment [5] it was 6.84% (active); in experiment [6] it was 23%. Besides, the growth in [7] was -1.62% (active); in experiment [8] it was 5.82% (active); in experiment [9], 2.37% (active); in experiment [10] it was 6.56% (active); in experiment [11], 6.61% (active); in experiment [12], -19.5% (active). For the same compound, the growth in experiment [13] is 7.18% (active); in experiment [14] it was 3.81% (active); in experiment [15], -4.6% (active); in experiment [16] it was 9.5% (active); in experiment [17] it was 12.2%.

As for `Clc1ccc(Nc2ccnc(NCCCNc3ccnc4cc(Cl)ccc34)n2)cc1`, the growth was -62.1% (active) in experiment [1]; -49% (active) in [2]; 18.3% in [3]; 6.79% (active) in [4]; -32% (active) in experiment [5]; -6.05% (active) in [6]. Further, the growth was -19% (active) in experiment [7]; -56.7% (active) in experiment [8]; 4.05% (active) in experiment [9]; -63.7% (active) in [10]; 0.946% (active) in experiment [11]; -87.3% (active) in experiment [12]. Further, the growth in experiment [13] is -60.9% (active); in [14], -89.8% (active); in experiment [15] it was -78.3% (active); in experiment [16], -88.9% (active); in experiment [17] it was -16.2% (active).

Consider `O=C(CCCCC(=O)Nc1ccc2c(c1)/C(=C/c1ccc[nH]1)C(=O)N2)NO`, for which the growth was 96.3% in [1]; 69.4% in experiment [2]; 100% in [3]; 56.6% in experiment [4]; 73.6% in [5]; 95.5% in [6]. Moreover, the growth in experiment [7] is 36.9%; in experiment [8], 72.4%; in [9] it was 93.8%; in experiment [10], 0.269% (active); in experiment [11], 97.1%; in experiment [12], 74.8%. In addition, the growth was 83.9% in experiment [13]; 61.9% in experiment [14]; 88.3% in experiment [15]; 101% in experiment [16]; 78% in experiment [17].

(Values after PubChem BioAssay (NCI).)
